Experimental data from the supplement of paper PMC4723716.

Test system: Plasmodium falciparum NF54 gametocytes
Assay: viability index relative to DMSO control (fraction); higher = less gametocyte killing
Details: 12.5 µM, incubation time: 72 h
Outline: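 The viability index expresses each well's gametocyte particle count relative to the plate mean of solvent-only wells. Stage I–V P. falciparum NF54 gametocytes (0.50% gametocytemia, 1.25% hematocrit, 40 µl of serum-containing medium) were exposed to compound at 12.5 µM for 72 hr at 37°C under low oxygen in 384-well plates. They were stained for 20 min with 5 µl of 5 µM MitoTracker Red CMXRos, and 5 µl was then transferred into 40 µl of 500 nM dye in serum-free medium for imaging of three fields 30 min later.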

[1] = gametocyte stage: Stage I viability index
[2] = gametocyte stage: Stage II viability index
[3] = gametocyte stage: Stage III viability index
[4] = gametocyte stage: Stage IV viability index
[5] = gametocyte stage: Stage V viability index

Row | Structure (SMILES) | viability index [1] | viability index [2] | viability index [3] | viability index [4] | viability index [5]
1 | CCOc1cccc(C(=O)Nc2ccc(-c3nc4ccccc4[nH]3)cc2)c1 | 0.0751 | 0.574 | 1.1 | 0.894 | 0.637
2 | Clc1ccc2c(N3CCCC3)ccnc2c1 | 0.241 | 0.491 | 0.915 | 0.93 | 1.14
3 | Oc1ccc(-c2nc(-c3ccc4oc5ccc(-c6[nH]c(-c7ccc(O)cc7)nc6-c6ccccc6)cc5c4c3)c(-c3ccccc3)[nH]2)cc1 | 0.000874 | 0 | 0 | 0 | 0.013
4 | O=C(NCC(c1ccsc1)N1CCCCCC1)c1ccc(C(F)(F)F)cc1 (stereo not given) | 0.653 | 0.881 | 0.843 | 0.9 | 0.725
5 | O=C(NC(c1ccccc1)c1ccc2cccnc2c1O)c1ccccc1 (stereo not given) | 0.00552 | 0.029 | 0.0453 | 0.103 | 0.0769
6 | CC(C)OCc1cc(CN2CCN(c3cccc(Cl)c3)CC2)c(O)c2ncccc12 | 0.00331 | 0.0328 | 0.0297 | 0.0243 | 0.011
7 | Nc1ccn(C2O[C@H](CO)[C@@H](O)[C@H]2O)c(=O)n1 (stereo not given in full) | 0.976 | 1.14 | 0.955 | 1.07 | 1.1
8 | O=C1C2=C(Nc3ccccc3SC2c2ccccc2)c2ccccc21 (stereo not given) | 0.678 | 0.794 | 0.742 | 0.623 | 0.662
9 | CCOC(=O)c1cnc2c(C)cccc2c1Nc1ccc(C(C)=O)cc1 | 1.16 | 0.83 | 1.06 | 1.08 | 1.03
10 | O=C(Cc1ccccc1)NC(c1ccc(Cl)cc1)c1c(O)ccc2ccccc12 (stereo not given) | 0.0691 | 0.316 | 0.631 | 0.604 | 0.857
11 | c1ccc(CNc2nc(Nc3ccccc3)nc3ccccc23)cc1 | 0.0367 | 0.211 | 0.586 | 0.563 | 0.481
12 | CCOc1cc(Cl)c(C(C)NC(=O)c2cccc(OC)c2)cc1OCC (stereo not given) | 0.0343 | 0.121 | 0.143 | 0.298 | 0.231
13 | CCN(CC)CCCNc1nc(-c2ccc(Cl)cc2)nc2ccccc12 | 0.693 | 0.751 | 1.01 | 0.903 | 0.956
14 | COc1ccc(C2C(C(=O)Nc3cccc(OC)c3)c3ccccc3C(=O)N2C2CCCCC2)cc1 (stereo not given) | 0.0691 | 0.0974 | 0.488 | 0.551 | 0.519
15 | O=C(Nc1ccccc1O)c1ccc(-c2ccc(Cl)cc2Cl)o1 | 0.0166 | 0.0976 | 0.6 | 0.653 | 0.736
16 | Cc1cc(N2CCN(C3CCCC3)CC2)n2c(nc3ccccc32)c1C#N | 0.833 | 0.875 | 1.15 | 1.02 | 1
17 | COc1cc(-c2nc(-c3ccc(Sc4ccccc4)cc3)c(-c3ccccc3)[nH]2)cc(OC)c1O | 0.0507 | 0.0441 | 0.0529 | 0.0222 | 0.0779
18 | COc1cc2cc(C(=O)Nc3ccccc3)c(N)nc2cc1OC | 0.0265 | 0.434 | 0.727 | 0.86 | 0.758
19 | CC1=C(CC(=O)c2cccc([N+](=O)[O-])c2)C(=O)c2ccccc2C1=O | 0.00612 | 0.00167 | 0.0706 | 0.196 | 0.234
20 | CCN1CCN(c2c(C(=O)c3ccccc3)cnc3cc(OC)c(OC)cc23)CC1 | 1.03 | 0.988 | 1.22 | 1 | 0.909

Row | Structure (SMILES) | viability index [1] | viability index [2] | viability index [3] | viability index [4] | viability index [5]
21 | CC(=O)c1sc(NC(=O)Nc2ccc(C)cc2C)nc1C | 0.271 | 0.455 | 0.673 | 0.801 | 0.714
22 | COc1ccc(C=C2SC(=N)N(c3ccccc3OC)C2=O)cc1 | 0.642 | 0.916 | 0.942 | 0.769 | 0.923
23 | COc1ccc(-c2nonc2NC(=O)c2cccc(C)c2)cc1OC | 0.62 | 0.55 | 0.571 | 0.769 | 0.571
24 | COc1ccc(C(=O)NC(c2ccc(Cl)cc2Cl)c2cc(Cl)c3cccnc3c2O)cc1 (stereo not given) | 0.0262 | 0.0341 | 0.0814 | 0.136 | 0.0779
25 | Cc1ccc(S(=O)(=O)c2c(COC(=O)c3cccc(C)c3)c(-c3ccccc3)nn2C)cc1 | 0.982 | 0.881 | 0.943 | 0.769 | 0.922
26 | Cc1cc(Nc2cccc(F)c2)nc(NCc2ccccc2)n1 | 0.0365 | 0.436 | 0.825 | 1.01 | 0.429
27 | COC(=O)c1ccc(Cl)c2c1C1C=CCC1C(c1cccc3ccccc13)N2 (stereo not given) | 0.825 | 0.795 | 1.14 | 0.962 | 0.883
28 | COc1ccc2sc(N(Cc3cccnc3)C(=O)c3ccc(C#N)cc3)nc2c1 | 1.05 | 0.773 | 0.995 | 0.934 | 1.16
29 | CCCCNc1nc(NC(C)(C)C)nc(NC(C)(C)C)n1 | 0.0157 | 0.0425 | 0.223 | 0.117 | 0.0649
30 | Cc1cccc(N2C(=O)C3C(C2=O)C2(c4ccccc4)C(=O)C3(c3ccccc3)C(c3ccc4c(c3)OCO4)=C2c2ccc3c(c2)OCO3)c1 (stereo not given) | 1.16 | 0.896 | 1.08 | 0.886 | 1.03
31 | COc1ccc(CCN2CCC(CN(C)Cc3cnn(-c4ccccc4)c3)CC2)cc1 | 0.203 | 0.496 | 0.508 | 0.498 | 0.418
32 | Cc1ccc(-c2cc3c(nn2)-c2ccccc2C3=O)cc1 | 0.61 | 0.871 | 0.74 | 0.897 | 1.05
33 | CCOC(=O)c1c(NC(=O)c2ccccc2)sc2c(O)c(CN(CC)CC)ccc12 | 0.0641 | 0.129 | 0.32 | 0.517 | 0.407
34 | Cc1cc(Nc2ccc(OCc3ccccc3)cc2)nc2cc(O)ccc12 | 0.332 | 0.199 | 0.468 | 0.487 | 0.481
35 | COc1ccc2c(c1)C1(Nc3ccccc3-c3nc4ccccc4n31)C(=O)N2 (stereo not given) | 0.0265 | 0.00483 | 0.017 | 0.0608 | 0.033
36 | Cc1cc(C=C2SC(=Nc3ccccc3)N(C3CCCC3)C2=O)c(C)n1-c1ccc(Cl)cc1 | 1.05 | 1.03 | 1.03 | 0.894 | 0.879
37 | CCCCCCc1cc2cc(-c3csc(C=Cc4ccccc4)n3)c(=O)oc2cc1O | 0.309 | 0.313 | 0.621 | 0.797 | 0.636
38 | COc1ccc(CCN2C(=O)c3[nH]nc(-c4cc(Cl)c(C)cc4O)c3C2c2ccccc2F)cc1 (stereo not given) | 0.083 | 0.29 | 0.6 | 0.665 | 0.675
39 | COc1cc(OC)c(N(C)C(=O)c2cc3c(s2)-c2ccccc2S(=O)(=O)C3)cc1Cl | 0.00884 | 0.00676 | 0.0212 | 0.131 | 0.022
40 | COc1ccc(C(=O)C(CCC(CNC(C)(C)C)C(=O)c2ccc(OC)cc2)CNC(C)(C)C)cc1 (stereo not given) | 0.811 | 0.698 | 0.548 | 0.418 | 0.117

Row | Structure (SMILES) | viability index [1] | viability index [2] | viability index [3] | viability index [4] | viability index [5]
41 | COc1ccc(C2c3ccc4ccccc4c3Oc3ncn(CCCn4ccnc4)c(=N)c32)cc1OC (stereo not given) | 0.0122 | 0.231 | 0.441 | 0.547 | 0.429
42 | CN1c2ccccc2N(C)C1c1ccc2c(c1)OCO2 | 0.952 | 0.862 | 1.05 | 0.964 | 1.03
43 | O=C(Nc1ccc(Br)cc1)Nc1cccc(Cl)c1 | 0.341 | 0.542 | 0.816 | 0.936 | 0.451
44 | COc1ccc(OC)c(C2C3=C(CC(C)(C)CC3=O)N(c3ccc(Cl)c(Cl)c3)C3=C2C(=O)CC(C)(C)C3)c1 | 0.713 | 0.88 | 0.807 | 0.807 | 0.623
45 | CCOC(=O)c1cnc2c(CC)cccc2c1O | 1.15 | 0.838 | 0.966 | 0.835 | 0.844
46 | COc1ccccc1N=C1C(=O)c2ccccc2C(O)=C1N1CCCCC1 | 0.0188 | 0.0203 | 0.0297 | 0.0699 | 0.0879
47 | O=C(NCCCN1CCC(N2CCCCC2)CC1)C1=Cc2cc(Br)ccc2OC1 | 0.0935 | 0.427 | 0.742 | 0.699 | 0.312
48 | COc1ccc(C2c3ccc4ccccc4c3Oc3ncn(CCCN(C)C)c(=N)c32)cc1 (stereo not given) | 0.0367 | 0.0483 | 0.0339 | 0.0316 | 0
49 | CCC(c1ccccc1)c1nn2c(-c3cccs3)nnc2s1 (stereo not given) | 1.04 | 0.992 | 1.07 | 0.875 | 0.725
50 | Cc1ccc(Nc2nc(-c3ccccn3)cs2)cc1 | 0.193 | 0.22 | 0.109 | 0.173 | 0.121
51 | COc1ccc(C(O)(CCC(C)C)C(CN2CCOCC2)c2ccc(Cl)cc2)cc1 (stereo not given) | 1.2 | 0.843 | 1.12 | 1 | 0.922
52 | COc1ccc(-c2cc(=O)oc3c4c(ccc23)OCN(Cc2ccc(F)cc2)C4)cc1 | 0.0192 | 0.0833 | 0.406 | 0.516 | 0.545
53 | CCOC(=O)c1ccc2nc(-c3ccccc3)cc(O)c2c1 | 0.606 | 0.719 | 0.761 | 0.757 | 1.12
54 | O=C(c1ccccc1F)N(Cc1ccc(Cl)cc1)c1ccccn1 | 0.716 | 0.955 | 0.997 | 0.93 | 0.967
55 | COc1ccc(N2CCN(C(CNC(=O)C3CCCCC3)c3ccc4c(c3)OCO4)CC2)cc1 (stereo not given) | 0.912 | 0.986 | 1.04 | 0.86 | 0.758
56 | COc1ccc2nc(C)cc(Nc3cccc(O)c3)c2c1 | 0.105 | 0.564 | 0.896 | 0.991 | 1.1
57 | CC(C)(C)c1ccc(O)c(CNC2CCCCC2)c1 | 0.256 | 0.329 | 0.482 | 0.571 | 0.462
58 | CCCN(CCC)CCCNC(=O)c1cc2c(-c3ccc(OC)c(OC)c3)nn(C)c2s1 | 0.302 | 0.754 | 0.996 | 0.954 | 0.868
59 | COc1ccc2nc(C)cc(Nc3ccccc3O)c2c1 | 0.139 | 0.625 | 1.04 | 1.09 | 0.912
60 | Cc1sc2ncnc(Sc3nc4ccccc4[nH]3)c2c1C | 0.0276 | 0.0135 | 0.0354 | 0.0821 | 0.0659
